Screening results as filed in PubChem.
Rows were chosen to be rich in hits. Some 17% of all compounds tested hit in one or more screens of this group.
TDP1 cell CPT – qHTS for Inhibitors of human tyrosyl-DNA phosphodiesterase 1 (TDP1): qHTS in cells in presence of CPT | chicken DT40 Tdp1-/-;hTDP1 cells + 20 nM CPT, ATP luminescence, 48 h | AID 686979, 2013 | hit rate 12% among 420,000 | Potency, µM (doses to about 46.2 µM), for the others: at the highest dose activity change, negative = growth inhibition, usual class: inhibitors; also: % is scaled to controls: 0 for no effect and ±100 for the full control effect; nearly all actives have a fitted effect of over 55% in size
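Chicken DT40 Tdp1-/- cells stably complemented with human TDP1 were seeded at 400 cells/well in medium containing 20 nM camptothecin, exposed to pin-transferred compounds, and grown at 37 °C for at least 48 hr. Viability was read as ATP luminescence.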
HT1080-NT tox – qHTS for induction of synthetic lethality in tumor cells producing 2HG: qHTS for the HT-1080-NT fibrosarcoma cell line; HT-1080-NT fibrosarcoma viability, CellTiter-Glo ATP luminescence, 48 h; Potency, µM (titrated, usually from 46.1 µM), for inactives: at the top dose activity, negative = less viability, most hits filed as cytotoxic; hit rate 1.6% among 360,000; AID 686970, 2013;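 also: NT is the 2HG producing partner of a matched IDH1 knockdown line; 0% = DMSO-treated cells and -100% = media-only wells without cells; nearly all actives have a fitted effect of over 55% in size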
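HT-1080-NT; 750 cells/well; 5% FBS RPMI; 48 h compound, 37 degrees C; CellTiter-Glo luminescence; curve fitting and curve-class assignment.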
HepG2 viability – qHTS for Inhibitors of TGF-b: Cytotox Counterscreen. HepG2 CAGA-GFP viability, ATP luminescence, 18 h. Potency, µM (highest dose often 46.1 µM), without a hit: top-dose activity change, negative = cytotoxicity, hits mostly cytotoxic. hit rate 0.76% among 410,000. AID 588856, 2011
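CellTiter-Glo luminescence gave cytotoxicity after 18 hours at 37 degrees C. The cells were HepG2 CAGA-GFP in 1% FBS DMEM, stimulated with 500 pg/mL TGF-beta after compound addition. %Activity was normalised to no-cell wells (complete cell-killing) and DMSO (no toxicity), and curves were fitted and classified.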
HT1080 IDH1KD tx – qHTS for induction of synthetic lethality in tumor cells producing 2HG: qHTS for the HT-1080-IDH1KD cell line; HT-1080 IDH1 knockdown viability, ATP luminescence, 48 h; Potency, µM (highest dose often 46.1 µM), for the others: at the highest dose activity, negative = toxicity, usual class: cytotoxic; hit rate 2% among 360,000; AID 686971, 2013;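 also: 0% = DMSO wells and -100% = cell-free medium wells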
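Luminescent ATP read-out (CellTiter-Glo, 10 min at room temperature) after 48 h compound exposure at 37 °C gave viability of IDH1-knockdown HT-1080 cells. Activity was normalised to DMSO and cell-free wells, then fitted as concentration-response curves.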
TDP1 cell noCPT – qHTS for Inhibitors of human tyrosyl-DNA phosphodiesterase 1 (TDP1): qHTS in cells in absence of CPT | Potency, µM (doses to about 46.2 µM), for the others: at the top dose activity change, negative = growth inhibition, hits mostly inhibitors | DT40 Tdp1-/- hTDP1 cells, no CPT, ATP luminescence, 48 h | hit rate 15% among 420,000; also: % is scaled to controls: 0 for no effect and ±100 for the full control effect; nearly all actives have a fitted effect of over 55% in size
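Growth of hTDP1-complemented DT40 Tdp1-knockout cells is measured by ATP luminescence after at least 48 hr compound exposure at 37 °C, with DMSO substituting for the 20 nM CPT used in the parallel screen.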
TGFb inhibitor – qHTS for Inhibitors of TGF-b | HepG2 CAGA-GFP TGF-b/SMAD3 reporter, GFP fluorescence, 18 h; TGF-beta stimulated, 500 pg/mL final | Potency, µM (top dose mostly 46.1 µM), inactives show top-dose activity, negative = inhibition, usual class: inhibitors | hit rate 1.2% among 410,000 | AID 588855, 2011; also: % is scaled to controls: 0 for no effect and ±100 for the full control effect; nearly all actives have a fitted effect of over 65% in size
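GFP signal (ex488/em500-530) from TGF-beta-stimulated HEPG2 CAGA-GFP cells, 500 pg/mL final, 18 h at 37 degrees C in DMEM plus 1% FBS, normalized to unstimulated and DMSO-stimulated controls.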
* = called active by the depositor. Calls follow the shape of the dose curve; as a rule, active = well fitted curve in the direction sought with a large enough effect; inconclusive = small, poorly fitted or top-dose-only effect, or another doubt; inactive = no such curve, though single readings can be large; an effect the other way counts as inactive or inconclusive. Potency is read from the fitted curve at half-maximal effect.

Screening COc1ccc(CCNC(=O)c2cc(-c3ccc(Cl)c(Cl)c3)oc2C)cc1 returned TDP1 cell CPT inconclusive, HT1080-NT tox -26.9%, HepG2 viability -1.6%, HT1080 IDH1KD tx inconclusive, TDP1 cell noCPT inconclusive and TGFb inhibitor -4.3%.
For O=C(CSc1nnc(NC(=O)c2ccccc2[N+](=O)[O-])s1)NCc1ccco1 the results were TDP1 cell CPT -14.1%, HT1080-NT tox -13.4%, HepG2 viability 12.5%, HT1080 IDH1KD tx -0.9%, TDP1 cell noCPT 0.3% and TGFb inhibitor -0.4%.
`CC(=NNC(=S)N1CCN(c2ccccn2)CC1)c1ccccn1` gave TDP1 cell CPT 18.4µM*, HT1080-NT tox -9.1%, HepG2 viability 1.9%, HT1080 IDH1KD tx inconclusive, TDP1 cell noCPT 16.4µM* and TGFb inhibitor 0.0%.
Screening COc1ccc(-c2csc(NC(=O)C3CC(=O)N(Cc4ccco4)C3)n2)cc1 (configuration not stated) returned TDP1 cell CPT inconclusive, HT1080-NT tox -15.5%, HepG2 viability -13.9%, HT1080 IDH1KD tx -16.2%, TDP1 cell noCPT 20.6µM* and TGFb inhibitor -10.8%.
CCOc1cc(CNCc2ccc3c(c2)OCO3)ccc1OC was read as TDP1 cell CPT -19.6%, HT1080-NT tox -17.0%, HepG2 viability 0.4%, HT1080 IDH1KD tx -7.9%, TDP1 cell noCPT -20.6% and TGFb inhibitor 3.6%.
Cc1[nH]c2ccc(C(=O)N3CCN(c4ccccn4)CC3)cc2c1C was read as TDP1 cell CPT -28.8%, HT1080-NT tox 5.8%, HepG2 viability -6.0%, HT1080 IDH1KD tx 1.4%, TDP1 cell noCPT -9.8% and TGFb inhibitor -1.7%.
Screening CCCn1c(C(C)Nc2nc(-c3ccc(OC)cc3)cs2)nc2ccccc21 (configuration not stated) returned TDP1 cell CPT inconclusive, HT1080-NT tox -10.5%, HepG2 viability -25.2%, HT1080 IDH1KD tx -12.4%, TDP1 cell noCPT inconclusive and TGFb inhibitor -8.1%.
For COc1cc(Cl)c(C)cc1NC(=O)Cn1c2ncccc2c(=O)n1-c1ccccc1 the results were TDP1 cell CPT inconclusive, HepG2 viability 2.8%, TDP1 cell noCPT -21.9% and TGFb inhibitor -18.6%.
`CCN(CC)S(=O)(=O)c1cccc(C(=O)NCC(c2ccccc2)N(C)C)c1` (configuration not stated) gave TDP1 cell CPT 5.2%, HT1080-NT tox 2.3%, HepG2 viability -9.3%, HT1080 IDH1KD tx 1.8%, TDP1 cell noCPT -5.5% and TGFb inhibitor 2.0%.
Screening COC(=O)[C@]1(C)N[C@H](CN(C)C(=O)Nc2ccc(C)cc2)[C@@H]2C(=O)N(C)C(=O)[C@@H]21 returned TDP1 cell CPT -29.4%, HT1080-NT tox 1.4%, HepG2 viability -9.4%, HT1080 IDH1KD tx -0.5%, TDP1 cell noCPT -15.5% and TGFb inhibitor -1.6%.
`O=C(CCSCc1cnn(-c2ccccc2)c1-n1cccc1)NCc1ccccc1Cl` gave TDP1 cell CPT 18.4µM*, HepG2 viability -13.6%, TDP1 cell noCPT inconclusive and TGFb inhibitor inconclusive.
`C#CCn1c(C2CC(=O)N(c3ccc(OC)cc3)C2)nc2ccccc21` (configuration not stated) gave TDP1 cell CPT -4.4%, HepG2 viability 1.4%, TDP1 cell noCPT -16.5% and TGFb inhibitor inconclusive.
Cc1ccc(Sc2c([N+](=O)[O-])ncn2C)cc1 was read as TDP1 cell CPT 20.6µM*, HT1080-NT tox -30.0%, HepG2 viability -28.3%, HT1080 IDH1KD tx -27.0%, TDP1 cell noCPT inconclusive and TGFb inhibitor -0.9%.
